Drawing on the supplement of paper PMC6555819, this text covers PBM binding z-score for 39 sequences.

This test has as its system RARg:RXRa (NR concentration 270 nM, RXRa partner concentration 90 nM). Put plainly: PBM binding z-score (relative to random genomic background probes); higher = stronger binding; sequences stand for … in GC…GCGATTGACAGCGTAGAATGAAGG
In outline: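 Ligand-free nuclear receptor dimers were applied to custom Agilent 4×180K protein-binding microarrays whose double-stranded probes carried direct-repeat seeds, single-nucleotide variants, half-site ablations and random human genomic background sequences in 34-nt variable regions. Incubation lasted 1 h. Binding z-scores were computed against the random background probes from regression-normalized fluorescence.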
ATATGTAGGTTAAGGGACATTCAGGTTGGTTCGC: the PBM binding z-score worked out at 1.28.

The sequence ATCTCTAGGTAACCAAGTTCAGTGAGTGCCGAAC had a PBM binding z-score of 0.591.

In turn, GCACACAGGTGAAACGCAGGTAACTCAGGGTGGC displayed a PBM binding z-score of 1.15.

Sequence TCTAGTTGGTCACGGAGGTTACACACGACGGGTA came in with a PBM binding z-score of 2.29.

Sequence TCTTGGAGATCAGCAGGTTAAGAAAGCTGGCCAA gave a PBM binding z-score of -0.0345.

Sequence ATATGTAGGTTATCGGGTCATGCAGTTTGCGCAT displayed a PBM binding z-score of 3.43.

In turn, GCAGACAGGTGAAACGCAGGTCACTCAGGGTGGC had a PBM binding z-score of 5.21.

Sequence GCTGCTAGGTCAGGTTGGTCCGCTAACGGGTACG showed a PBM binding z-score of 2.29.

CGACCAAGGTCATAGGAGGTCAGTGAAGACAGAT displayed a PBM binding z-score of 6.79.

In turn, CGTCCAAGGTCAGAGAGGTCAGTGGATGCCGAGT came in with a PBM binding z-score of 6.26.

Sequence CGTCCAAGGCCAGCAGGTCAGTGAAAGCGACGTG gave a PBM binding z-score of 1.85.

GCAGACAGGTGAAACGCAGGGAACTCAGGGTGGC showed a PBM binding z-score of 0.193.

CGTCCAAGGTCAGAGAGGTTAGTGAATGCCGAGT: the PBM binding z-score was 4.7.

For TAGCCTAGGTCATTGGCCCAGTATAGTACGCATC, the PBM binding z-score was found to be 3.61.

Consider GATACAGGGTCAAGGCCAGTGTACGCGTATTGAT, for which the PBM binding z-score is 5.61.

TGTCTAAGTTCAAAGGTAACGTAAGTATCCACAC displayed a PBM binding z-score of 4.48.

The sequence CTCGAAAGGTCGTGCTCAGGTGGGTATACCAAAC came in with a PBM binding z-score of 4.38.

CGAACTAGGTCATCCACGACAGTGAATACATTGA yielded a PBM binding z-score of 3.96.

Consider ACTAGTTGGTCAGCTGAAGTCACACACAATTCGG, for which the PBM binding z-score came out at 0.686.

In the case of TAATATAGGTAAACAGGTGAAAGTCCGTAAGTTA, the PBM binding z-score came out at 0.857.

CCTTACGGGTCGCGAGGTTATAGCACGACGAGCG gave a PBM binding z-score of 3.39.

TCTAGGAGGCCAGAGGGTCACTCAAGAGGTACGG: the PBM binding z-score was 3.09.

CCTACTGGGCAACGAAAGGTCATTGATTCAGTGA registered a PBM binding z-score of 4.88.

As to AGCATGAGGTTAAGATCAGGGAAACAGAATACAT, the PBM binding z-score turned out to be 2.08.

TAACCAAGGTGAGCTGAGGTCGTTGATCCAACTC: the PBM binding z-score amounted to 1.33.

As for TCATTTAGGTAAACAGGTGAAAGTCCGTAAGTTA, the PBM binding z-score was determined as 0.646.

CCTCTGAGGACAACAGGAGGTCAGAGCTGCCAGA: the PBM binding z-score was found to be 3.66.

For the sequence CAAACTAGGTCAAGCTCAAAGTCGGTTTGTGCCA, the PBM binding z-score came out at 4.06.

In the case of GCTGCTACGTCAACTGATGGTCAGCTAAAGCTCG, the PBM binding z-score is -0.163.

For ACTTACGGGTGAACGAGGTTATAGCACGCGTATA, the PBM binding z-score was 1.47.

Consider ATCGAAAGGTCGACAAGGTGAGTATACACCGTTT, for which the PBM binding z-score was 4.25.

With GGAACGAGGGCAAGGTGATAGCAGAGTTTGATGG, the PBM binding z-score was 1.26.

Consider CGTCCAAGGTCAGAGAGGTCAGAGAATGCCGAGT, for which the PBM binding z-score is 6.29.

For the sequence CCCAGTTGGTCAGGAGGTCACACACCGGATATGA, the PBM binding z-score is 4.87.

For the sequence ACTATTAGTTGAGGCGAGGGCAACCGATAGGTTG, the PBM binding z-score worked out at 0.575.

The sequence ACAGACAGGTGCTGAAGGTAACTCAGGCTATCAT came in with a PBM binding z-score of -0.0198.

In turn, GCTCGCAGGACAAGGTCAGAGCTTTGTCCGTAGA displayed a PBM binding z-score of 2.71.

With CCGACTGGCGCAGAAAGGTTACCATACCATCCGG, the PBM binding z-score was 0.821.

With CCAGACAGGTGAAAGGTATCTCAGTCTGGTACGC, the PBM binding z-score was determined as 0.551.
